Measurements published in PubChem BioAssay AID720700 (The Scripps Research Institute Molecular Screening Center, 2013).
In all, about 370,000 compounds went through this assay and about 3,100 (0.84%) were called active. For the sample, actives were picked, then their nearest neighbours and some compounds at random. Unmarked numbers belong to inactive results. No stated cut-off is given here; in the data, active means inhibition above about 9.5%; inactive means the rest.

What follows are compounds tested against 1-phosphatidylinositol 4,5-bisphosphate phosphodiesterase gamma-1 (Homo sapiens) (UniProt P19174) (assay: blockers of human PLCG1 activity – biochemical, fluorescence, purified enzyme, primary screen (AID 720700)). Conditions: purified PLC-gamma1, fluorogenic substrate, at 12.2 µM, stronger effect = higher value.
Sequence of 1-phosphatidylinositol 4,5-bisphosphate phosphodiesterase gamma-1 (Homo sapiens) (P19174 whole entry, looked up): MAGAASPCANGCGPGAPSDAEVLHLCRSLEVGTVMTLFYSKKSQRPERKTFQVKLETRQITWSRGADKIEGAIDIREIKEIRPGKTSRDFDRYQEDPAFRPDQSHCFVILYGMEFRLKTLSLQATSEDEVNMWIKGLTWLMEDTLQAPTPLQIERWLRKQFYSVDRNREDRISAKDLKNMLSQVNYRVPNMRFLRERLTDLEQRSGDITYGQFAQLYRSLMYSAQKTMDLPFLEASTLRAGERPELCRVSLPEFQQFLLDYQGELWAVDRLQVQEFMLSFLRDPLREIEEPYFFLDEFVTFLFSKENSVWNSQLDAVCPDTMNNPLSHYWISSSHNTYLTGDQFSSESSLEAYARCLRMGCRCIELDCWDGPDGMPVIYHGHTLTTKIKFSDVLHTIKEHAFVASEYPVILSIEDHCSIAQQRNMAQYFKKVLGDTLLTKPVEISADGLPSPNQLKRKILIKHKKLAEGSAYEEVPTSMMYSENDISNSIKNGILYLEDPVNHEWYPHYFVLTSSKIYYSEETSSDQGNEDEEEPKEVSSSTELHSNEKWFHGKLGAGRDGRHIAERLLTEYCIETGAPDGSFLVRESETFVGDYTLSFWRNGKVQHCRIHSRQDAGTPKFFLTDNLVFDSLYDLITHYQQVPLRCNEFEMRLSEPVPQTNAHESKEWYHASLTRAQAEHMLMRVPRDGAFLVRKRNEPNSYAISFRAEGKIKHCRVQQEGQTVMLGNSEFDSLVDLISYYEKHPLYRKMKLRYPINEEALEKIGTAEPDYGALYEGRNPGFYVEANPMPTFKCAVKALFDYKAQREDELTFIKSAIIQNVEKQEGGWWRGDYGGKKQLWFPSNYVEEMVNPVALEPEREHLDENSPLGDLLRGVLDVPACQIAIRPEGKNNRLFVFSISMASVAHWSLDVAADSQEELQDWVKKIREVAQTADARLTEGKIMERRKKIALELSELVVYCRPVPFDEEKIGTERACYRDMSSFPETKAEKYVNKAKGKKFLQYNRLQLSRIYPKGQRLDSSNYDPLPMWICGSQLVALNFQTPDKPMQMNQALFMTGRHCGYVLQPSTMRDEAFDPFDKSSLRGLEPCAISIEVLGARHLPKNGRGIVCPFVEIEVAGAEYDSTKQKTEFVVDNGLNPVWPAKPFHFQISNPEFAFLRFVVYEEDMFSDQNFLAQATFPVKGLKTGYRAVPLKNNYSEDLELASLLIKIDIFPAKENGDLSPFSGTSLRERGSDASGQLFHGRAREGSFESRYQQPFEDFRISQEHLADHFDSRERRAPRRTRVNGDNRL

Compound	inhibition
O=C(CSc1nc2ccccc2n1Cc1ccccc1Cl)N/N=C\c1c[nH]c2ccccc12	1.37%
COc1ccc(CC(N)c2csc(NC(=O)Nc3ccc(C(C)C)cc3)n2)cc1 (stereo not drawn)	2.68%
Cc1ccccc1NC(=O)Cn1nnc(-c2ccccc2F)n1	0.94%
O=C(CCCCCN1C(=O)C2C3C=CC(C3)C2C1=O)Nc1ccccn1 (stereo not drawn)	1.47%
C=CS(=O)(=O)N(Cc1nnn(Cc2ccccc2)c1Br)[C@H](C(=O)OC)C(C)C	2.5%
CCC(C)CN1C(=O)CSCC1(C)C(=O)NCc1ccccc1 (stereo not drawn)	3.07%
CCOc1ccc(CCNC(=O)COC(=O)c2c(OC)cccc2OC)cc1OCC	6.67%
O=C(COc1ccc([N+](=O)[O-])cc1Cl)Nn1cnnc1	2.5%
O=C(NCc1ccccc1)[C@H]1CCCN1C(=O)[C@H]1CCCN1C(=O)c1cc(F)cc(F)c1	0.04%
CC(C)C(C#CC1CC1)N(Cc1ccc2c(c1)OCO2)C(N)=NC(=O)/C=C/c1cccc(C(F)(F)F)c1 (stereo not drawn)	0.02%
CCN1CCN(C(=O)c2ccccc2N(C)S(=O)(=O)c2ccc(C)cc2)CC1	2.78%
Cc1nc(-c2ccc(F)cc2)c(CC(=O)N2CCN(S(=O)(=O)c3ccc(F)cc3)CC2)s1	12.6% (active)
COC(=O)N(C)C[C@@H]1OCc2cnnn2CCCC(=O)N([C@@H](C)CO)C[C@@H]1C	14.2% (active)
Cc1ccc(Cn2cc(CN3[C@@H](CC(C)C)COc4ccc(Cl)cc4S3(=O)=O)nn2)cc1	1.86%
CCc1c(C)nc(SCC(=O)NC2CCCC2)[nH]c1=O	0.69%
O=C(Nc1cc(F)cc(F)c1)OC1CCC12CCC(c1ccccc1)CC2 (stereo not drawn)	0%
COc1cccc(CNC(=O)C2CCCN(c3nc4ccccc4o3)C2)c1OC (stereo not drawn)	0.94%
CCc1c(C)nc(N2CCN(Cc3ccccc3)CC2)[nH]c1=O	-1.09%
CCOC(=O)C1CCN(C(=O)c2cccc(S(=O)(=O)N(CC)c3ccccc3)c2)CC1	1.63%
O=C(c1ccncc1)N1CC[C@H]2[C@H](CCCN2Cc2ccc(F)cc2)C1	2.52%
N#Cc1ccc(OC[C@@H](O)CN2CCC(C(O)(c3ccccc3)c3ccccc3)CC2)c(F)c1	0.67%
C[C@H]1CN(c2ccc(Br)cc2)C(=O)[C@@H]1CC(=O)Nc1ccc(Br)cc1	-2.46%

Compound	inhibition
COc1ccc(CCC(=O)OCC(=O)Nc2ccc(C)c(S(=O)(=O)N(C)C)c2)cc1	-0.79%
C[C@@H]1COc2cccc(N3CCCC3)c2S(=O)(=O)N1C	-3.06%
Cc1ccc(NC(=O)Cc2cccc(F)c2)c(S(=O)(=O)N2CCOCC2)c1	-42.8%
O=c1c2ccccc2nnn1CSc1nnnn1-c1ccccc1	2.24%
O=c1ccc2c(-c3ccccc3S(=O)(=O)O)c3ccc(O)c(O)c3oc-2c1O	25.2% (active)
COc1ccc(OC)c(C(=O)c2coc3ccc(O)c(CN4CCOCC4)c23)c1	-8.55%
CCOC(=O)[C@]12CCCC=C1N(Cc1ccc(OC)cc1)C(=O)[C@@H]2CC(=O)NCc1cccs1	0.39%
COc1ccc(C(=O)OCCN(C)C2CN(Cc3cn(Cc4cccc(C)c4)nn3)S(=O)(=O)C2)cc1OC (stereo not drawn)	3.3%
O=C(CCCCCN1C(=O)C2C3C=CC(C3)C2C1=O)Nc1ccccc1 (stereo not drawn)	4.2%
CCOc1ccc(-n2c(SCC(=O)Nc3cc(C)c(NC(=O)c4ccccc4)cc3OC)nnc2-c2cccs2)cc1	-10.9%
CCN(C(=O)[C@@H](C1CC1)[C@@H](O)c1ccc2ccccc2c1)c1ccccc1	1.27%
Cc1cccc(NS(=O)(=O)c2ccc(C)c(C(=O)NCC(c3ccccc3)N(C)C)c2)c1 (stereo not drawn)	2.63%
CCOc1cc2[nH]c(=S)n(Cc3ccc(C(=O)N4CCN(C)CC4)cc3)c(=O)c2cc1OCC	-0.53%
Cc1cc(C(=O)NN=C/C=C/c2ccco2)n[nH]1	-16.7%
CCN(CC(=O)Nc1ccc(C)c(S(=O)(=O)N(C)C)c1)Cc1ccccc1	0.58%
COCCCn1c(SCC(=O)Nc2ccccc2)nnc1-c1ccncc1	-0.81%
O=C(NC1CCCC1)C1CSCCS(=O)(=O)N1Cc1ccccc1 (stereo not drawn)	-0.17%
Cc1ccc(CN2CCCCC(NC(=O)C3CCCCC3)C2=O)cc1 (stereo not drawn)	7.08%
COc1ccc(/C=C2\N=C3CCCN3C2=O)cc1	10.5% (active)
O=C1CS(=O)CN1c1ccc(Oc2ccccc2)cc1 (stereo not drawn)	12% (active)
CC(=O)Cn1cnc2c(cnn2-c2ccccc2)c1=O	0.74%
CCC[C@H]1C(=O)CC[C@@]23CCCN2C(=O)CCC[C@@H]13	-1.51%

Compound	inhibition
NC(c1csc(NC(=O)Nc2cccc(C(F)(F)F)c2)n1)C1CCCCC1 (stereo not drawn)	6.49%
COC(=O)C[C@@H]1CC[C@@H]2[C@@H](COc3ccc(NC(=O)Nc4ccc(F)c(F)c4)cc3C(=O)N2C)O1	1.9%
CCOc1ccccc1C1CC(c2cccc(NS(C)(=O)=O)c2)=NN1C(=O)c1ccccc1 (stereo not drawn)	9.81% (active)
CS(=O)(=O)c1ccc(Cl)c(NC(=O)COC(=O)c2cccc(S(=O)(=O)N3CCCC3)c2)c1	1.69%
CCC(c1ccc(NC(=O)OC(C)(C)C)cc1)c1cc(OC)cc(OC)c1 (stereo not drawn)	1.5%
COC(=O)[C@H](C(C)C)N1CCc2nnn(Cc3ccc(C)cc3)c2-c2ccccc2S1(=O)=O	0.55%
COC(=O)c1ccc(CSc2nnc(N)s2)o1	-0.29%
CCOC(=O)N1CCC(c2cc(=O)n(-c3ccccc3)[nH]2)CC1	9.95% (active)
Cc1cc(C)cc(NC(=O)N2CCC(N(C)CCC(C)C)CC2)c1	3.12%
CC(C)CC1C(=O)N(Cc2cn(CC3CCCCC3)nn2)CCS(=O)(=O)N1Cc1ccc(-c2ccc(Cl)cc2)cc1 (stereo not drawn)	1.82%
Cc1cc(NC(=O)CN2C(=O)NC(CCc3ccccc3)C2=O)no1 (stereo not drawn)	-2.53%
Clc1ccc(-n2c(COc3ccccc3)nnc2SCc2nc3ccccc3[nH]2)cc1	-0.91%
CCCCNC(=O)C[C@@H]1C(=O)N(CCc2ccc(Cl)cc2)C2=CCCC[C@]21C(=O)OCC	1.96%
Cc1ccc(Cn2cc(CN3[C@@H](C)COc4cc(Br)ccc4S3(=O)=O)nn2)cc1	0.13%
COCc1cc(C(C)=O)ccc1OC	12.2% (active)
O=C(CN1CCCc2ccccc21)NCc1ccc(F)cc1	-1.61%
O=C(Nc1cc(Cl)cc(Cl)c1)OCCN1CCCC12CCC(c1ccccc1)CC2 (stereo not drawn)	-0.68%
OC(CNCC1CCCO1)Cn1c2ccc(Br)cc2c2cc(Br)ccc21 (stereo not drawn)	9.98% (active)
C[C@]12c3[nH]c4ccc(Cl)cc4c3CCN1C(=O)[C@@H](CC(=O)NCCCn1ccnc1)C[C@@H]2C(=O)N1CCOCC1	13.5% (active)
Cc1ccc(CCN2CC(C(=O)NCCc3ccccc3)CC2=O)cc1 (stereo not drawn)	7.32%
Cc1ccc(-n2ncc3c2CC(C)(C)CC3NC(=O)CCc2cnn(C)c2)cc1 (stereo not drawn)	13.8% (active)
CN(CC(=O)NC1CCN(Cc2ccccc2)CC1)S(=O)(=O)c1ccc(Cl)s1	6.37%

Compound	inhibition
Cc1ccc(OCCNC(=O)CN2C(=O)NC3(CCCC3)C2=O)cc1	0.18%
Cc1cc(C)cc(N(CC(=O)NCCSCc2ccco2)S(C)(=O)=O)c1	2.48%
CC(CCN1CCC(C(O)(c2ccccc2)c2ccccc2)CC1)Oc1ccc(C(F)(F)F)cc1 (stereo not drawn)	6.64%
C=C(C)C#CC(Cc1ccccc1)NCC1CC1 (stereo not drawn)	0.45%
O=c1c2ccccc2c(-c2ccccc2)nn1-c1ccccn1	2.78%
COc1ccc([C@H]2OC(=O)C[C@H]2C(=O)N2CCN(c3ccccc3F)CC2)cc1OC	0.67%
CN(CC(=O)Nc1ccccc1Cl)C(=O)COc1cccc2c1OC(C)(C)C2	11.8% (active)
CC(C)Cn1cnc2c1c(=O)n(CC(O)c1ccccc1)c(=O)n2CC(C)C (stereo not drawn)	16.4% (active)
c1coc(CCNc2ncnc3ccc(-c4ccc5c(c4)OCO5)cc23)c1	-114%
C=CCN1C(=O)[C@H](CC(=O)NCCCN2CCCC2=O)[C@@]2(C(=O)OCC)CCCC=C12	-1.95%
CCOC(=O)[C@]12CCCCC/C=C\1N(Cc1ccc(OC)cc1)C(=O)[C@H]2CC(=O)NCCCN1CCCC1=O	1.96%
CNC(=O)c1ccc(NC(=O)c2cccc(C(F)(F)F)c2)cc1	14.4% (active)
COC(=O)[C@]12C[C@H](CC(=O)N3CCN(C(=O)C4CC4)CC3)C(=O)N(CCC3=CCCCC3)C1=C[C@H](C(C)C)O[C@@H]2C1CC1	-0.79%
CN1[C@H](Cc2ccccc2)COc2cccc(N3CCSCC3)c2S1(=O)=O	-5.49%
O=C(CN1CCOCC1)Nc1c(Cl)cc(Cl)cc1Cl	0.95%
COC(=O)c1cccc(Cn2ccc3ccc(-c4ccc5ccn(C(=O)c6ccccc6C)c5c4)cc32)c1	-16.3%
O=C(CN1CCN(c2ccc(O)cc2)CC1)Nc1ccc(-c2ccccc2)cc1	5.1%
C/C(CC(C)C)=N\Oc1nc(C)cc(C)n1	9.91% (active)
Cc1[nH]c(C)c(S(=O)(=O)N2CCN(c3cccc(C(F)(F)F)c3)CC2)c1C(=O)N1CCCCC1	0.49%
CC(C)CNc1cccc2c1S(=O)(=O)N(Cc1cn(Cc3ccccc3C(F)(F)F)nn1)Cc1ccccc1O2	-4.63%
Cc1ccc(CN2CC(C(=O)NNC(=O)Cn3ccc(C(F)(F)F)n3)CC2=O)cc1 (stereo not drawn)	2.76%
Cc1ccc(N2CC(C(=O)NCCS(=O)(=O)N3CCN(c4ccccc4)CC3)CC2=O)cc1 (stereo not drawn)	10.4% (active)
